In PubChem BioAssay (NCATS):
Where “and” joins values, the source holds several entries; their conditions need not be identical. Equal entries are not always repeated. Inconclusive results are not listed. Calls of active or inactive are those of the source. Calls come from the whole dose curve; as a rule, active = well fitted curve in the direction sought with a large enough effect; inconclusive = small, poorly fitted or top-dose-only effect, or another doubt; inactive = no such curve, though single readings can be large; an effect the other way counts as inactive or inconclusive. Non-standard residues stand in square brackets, D forms with d. Residues, ends and D or L forms follow the SMILES beside them. *: point of attachment. Nva = CCC[C@H](N)C(=O)O; Cbz = O=C(OCc1ccccc1)*

Key:
[1] = P-glycoprotein substrates identified in KB-8-5-11 adenocarcinoma cell line, qHTS therapeutic library screen (AID 1346987); note: nearly all actives have a fitted effect of over 65% in size
In short: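 Human cervical adenocarcinoma KB-8-5-11 cells, selected in colchicine to over-express P-gp and assayed without it, were exposed for 72 h to titrated compounds. An ATP-based luminescent viability signal gave AC50.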

[2] = qHTS of pediatric cancer cell lines to identify multiple opportunities for drug repurposing: Primary screen for TC32 cells (AID 1347089); note: nearly all actives have a fitted effect of over 60% in size
In short: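 Luminescent ATP read-out (CellTiter-Glo) of metabolically active TC32 cells after 48 h exposure. Concentration-response curves came from 11-point (MIPE, 0.78 nM–46 µM) or 8-point (NPC, 0.59 nM–46 µM) primary titrations; follow-up used 11 points.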

[3] = qHTS of pediatric cancer cell lines to identify multiple opportunities for drug repurposing: Primary screen for DAOY cells (AID 1347090); note: nearly all actives have a fitted effect of over 55% in size
In short: (§1)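 Viability measured as metabolically active cells via CellTiter-Glo luminescence following 48 hours of compound exposure, 11-point dilutions in confirmatory testing. 500-1,000 cells/well plated 5 hours before dosing; controls were DMSO and 2.3 µM bortezomib.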

[4] = qHTS of pediatric cancer cell lines to identify multiple opportunities for drug repurposing: Primary screen for SJ-GBM2 cells (AID 1347091)
In short: as §1

[5] = NS1 protein of Zika virus - qHTS assay to identify small molecule inhibitors in human HEK 293 cells (AID 1347053); note: nearly all actives have a fitted effect of over 55% in size
In short: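 Readout was TR-FRET using paired anti-NS1 antibodies after 24 h infection of HEK 293 cells with ZIKV MR766 (MOI = 0.5). Compound preceded virus by 1 h; reduced signal reflects lower NS1 expression.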
Potency is the fitted concentration of half-maximal effect.

Structure (SMILES)	Potency [1]	Potency [2]	Potency [3]	Potency [4]	Potency [5]
CC[C@H]1OC(=O)[C@H](C)[C@@H](O[C@H]2C[C@@](C)(OC)[C@@H](O)[C@H](C)O2)[C@H](C)[C@@H](O[C@@H]2O[C@@H](C)C[C@H](N(C)C)[C@@H]2O)[C@](C)(O)C[C@@H](C)C(=O)[C@H](C)[C@@H](O)[C@]1(C)O	inactive	inactive	inactive	inactive	–
FC(F)c1nc2ccccc2n1-c1nc(N2CCOCC2)nc(N2CCOCC2)n1	1.16 µM (active)	–	–	0.0743 µM (active)	1.87 µM (active)
Cn1cc(-c2cnn3c(N)c(Br)c([C@H]4CCCNC4)nc23)cn1	inactive	–	–	0.235 µM (active)	0.833 µM (active)
Nc1nc(N)c2nc(-c3cccc(O)c3)c(-c3cccc(O)c3)nc2n1	11.8 µM (active)	18.6 µM (active)	7.43 µM (active)	8.33 µM (active)	–
Cn1cnc(=N)c2[nH]cnc21	10.5 µM (active)	–	1.18 µM (active)	1.48 µM (active)	inactive
Cc1ccc(-n2[nH]c(C)c(N=Nc3cccc(-c4cccc(C(=O)O)c4)c3O)c2=O)cc1C	inactive	–	18.7 µM (active)	–	inactive
C#Cc1cccc(Nc2ncnc3cc(OCCOC)c(OCCO)cc23)c1	23.5 µM (active)	–	3.72 µM (active)	5.26 µM (active)	inactive
CCC[C@H]1C[C@H](C(=O)N[C@@H]([C@@H]2O[C@@H](SC)[C@@H](O)[C@@H](O)[C@@H]2O)[C@H](C)Cl)N(C)C1	inactive	inactive	inactive	inactive	–
C=CC(=O)Nc1cccc(Nc2nc(NC3CCC(N(C)C)CC3)nc3c2ncn3C(C)C)c1 (configuration not stated)	inactive	1.47 µM (active)	0.003 µM (active)	–	–
CCC[C@@H](C=O)NC(=O)[C@H](CC(C)C)NC(=O)[C@H](CC(C)C)NC(=O)OCc1ccccc1 (Cbz-Leu-Leu-[Nva]-aldehyde)	7.43 µM (active)	3.7 µM (active)	0.935 µM (active)	–	–
CCc1ccc(C(=O)Nc2cc(CN3CCN(C)CC3)cc(C(F)(F)F)c2)cc1C#Cc1cnc2ccnn2c1	8.33 µM (active) and 3.66 µM (active)	–	23.5 µM (active)	9.35 µM (active)	13.2 µM (active)
O=C(Nc1ccc(Oc2ccnc3[nH]ccc23)c(F)c1)c1cccn(-c2ccc(F)cc2)c1=O	inactive	inactive	inactive	16.6 µM (active)	–
O=C(C=Cc1ccc(CN(CCO)CCc2c[nH]c3ccccc23)cc1)NO	0.59 µM (active)	0.93 µM (active)	0.469 µM (active)	0.118 µM (active)	–
CC[C@H]1OC(=O)[C@H](C)[C@@H](O[C@H]2C[C@@](C)(OC)[C@@H](O)[C@H](C)O2)[C@H](C)[C@@H](O[C@@H]2O[C@H](C)C[C@H](N(C)C)[C@@H]2O)[C@](C)(OC)C[C@@H](C)C(=O)[C@H](C)[C@@H](O)[C@]1(C)O	inactive	inactive	inactive	inactive	–
Oc1ccc([C@@H]2Oc3ccc(O)cc3[C@@H]3CCC[C@@H]32)cc1	5.9 µM (active) and 5.8 µM (active)	–	–	13.2 µM (active)	–
CC(Oc1ccc(O)cc1)(P(=O)(O)O)P(=O)(O)O	inactive	inactive	inactive	inactive	–
CC(=O)SCC(Cc1ccccc1)C(=O)NCC(=O)OCc1ccccc1 (configuration not stated)	inactive	–	2.35 µM (active)	5.9 µM (active)	–
CC(C=CC1=C(C)CCCC1(C)C)=CC=CC(C)=CC(=O)Nc1ccc(O)cc1	24.1 µM (active)	–	42.9 µM (active)	38.2 µM (active)	–
Nc1nc(=O)n([C@H]2CSC(CO)O2)cc1F (some centres not stated)	inactive	inactive	inactive	inactive	–
COc1cc(C[C@@H](CO)[C@H](CO)Cc2ccc(O)c(OC)c2)ccc1O	inactive	–	0.469 µM (active)	–	–
COc1cc(OC)c(C=CS(=O)(=O)Cc2ccc(OC)c(NCC(=O)O)c2)c(OC)c1	0.264 µM (active)	0.294 µM (active)	–	0.166 µM (active)	–
C[C@H](NC(=O)C(C#N)=Cc1cccc(Br)n1)c1ccccc1	20.9 µM (active)	inactive	–	2.96 µM (active)	–
CCCNC(=O)[C@H]1O[C@H]1C(=O)N[C@H](C(=O)N1CCC[C@@H]1C(=O)OC)C(C)CC (some centres not stated)	inactive	–	–	23.5 µM (active)	–
COc1cc2ncnc(Nc3cccc(Br)c3)c2cc1OC	inactive	inactive	–	20.9 µM (active)	–
CC(C)NC[C@@H](C(=O)N1CCN(c2ncnc3c2[C@H](C)C[C@H]3O)CC1)c1ccc(Cl)cc1	inactive	–	5.9 µM (active)	–	–
O=C1CSC(=O)N1C(CCc1ccncc1)COc1ccc(-c2cccc([N+](=O)[O-])c2)cc1 (configuration not stated)	inactive	–	7.43 µM (active)	–	–
COc1cc2c(cc1OC)[C@@H]1C(=O)c3ccc4c(c3O[C@@H]1CO2)C=CC(C)(C)O4	5.17 µM (active)	–	0.0743 µM (active)	18.7 µM (active)	–
